Values without a mark were called inactive. Records with an inconclusive call do not appear. Activity calls are given as the source filed them. Unless noted, calls follow the shape of the dose curve; as a rule, active = well fitted curve in either direction with a large enough effect (not every such curve was filed as active); inconclusive = small, poorly fitted or top-dose-only effect, or another doubt; inactive = flat fitted curve, though single readings scatter.

The target in experiment [1] is Lysosomal acid glucosylceramidase (Homo sapiens) (UniProt P04062). The experiment in a line: Glucocerebrosidase-p2 (AID 348; in the data active = potency below about 10 µM; also: potency is read from the fitted curve at half-maximal effect). Conditions: purified GBA, blue fluorogenic substrate, 40 min. In a few lines: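 Compounds titrated from 0.6 nM upwards against 0.2 nM enzyme in pH 5.9 citric acid/KH2PO4, taurocholate, tween-20; blue fluorogenic substrate 80 uM, 40 min room temperature, stopped and read Ex 365/Em 440 for AC50.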
Sequence of Lysosomal acid glucosylceramidase (Homo sapiens) (P04062 whole entry, looked up): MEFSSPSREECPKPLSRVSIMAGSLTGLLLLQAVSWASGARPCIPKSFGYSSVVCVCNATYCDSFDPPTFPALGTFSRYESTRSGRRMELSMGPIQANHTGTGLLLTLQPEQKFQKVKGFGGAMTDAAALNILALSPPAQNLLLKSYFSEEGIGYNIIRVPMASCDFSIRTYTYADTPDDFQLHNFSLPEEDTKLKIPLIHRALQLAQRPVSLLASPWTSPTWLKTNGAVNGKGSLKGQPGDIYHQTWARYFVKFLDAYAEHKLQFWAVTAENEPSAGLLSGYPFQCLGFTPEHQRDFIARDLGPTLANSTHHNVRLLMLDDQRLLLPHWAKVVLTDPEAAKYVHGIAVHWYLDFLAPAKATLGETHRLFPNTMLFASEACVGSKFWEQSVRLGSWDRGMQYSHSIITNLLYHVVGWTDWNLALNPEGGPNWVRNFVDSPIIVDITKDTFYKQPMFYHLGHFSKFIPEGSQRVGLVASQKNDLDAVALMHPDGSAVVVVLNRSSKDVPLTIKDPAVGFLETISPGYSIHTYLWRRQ

For experiment [2], the target named is Cytochrome P450 1A2 (Homo sapiens) (UniProt P05177). The experiment in a line: p450-cyp1a2 (AID 410; calls by dose curve; also: potency is read from the fitted curve at half-maximal effect). A digest of the protocol: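 Luminescent readout of luciferin formed from Luciferin-ME by human CYP1A2; data normalized against complete inhibition by 57 uM furafylline. Enzyme 20nM, substrate 100uM at Km, 100mM KPO4 buffer, 60 min reaction at room temperature.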
Sequence of Cytochrome P450 1A2 (Homo sapiens) (P05177 whole entry, looked up): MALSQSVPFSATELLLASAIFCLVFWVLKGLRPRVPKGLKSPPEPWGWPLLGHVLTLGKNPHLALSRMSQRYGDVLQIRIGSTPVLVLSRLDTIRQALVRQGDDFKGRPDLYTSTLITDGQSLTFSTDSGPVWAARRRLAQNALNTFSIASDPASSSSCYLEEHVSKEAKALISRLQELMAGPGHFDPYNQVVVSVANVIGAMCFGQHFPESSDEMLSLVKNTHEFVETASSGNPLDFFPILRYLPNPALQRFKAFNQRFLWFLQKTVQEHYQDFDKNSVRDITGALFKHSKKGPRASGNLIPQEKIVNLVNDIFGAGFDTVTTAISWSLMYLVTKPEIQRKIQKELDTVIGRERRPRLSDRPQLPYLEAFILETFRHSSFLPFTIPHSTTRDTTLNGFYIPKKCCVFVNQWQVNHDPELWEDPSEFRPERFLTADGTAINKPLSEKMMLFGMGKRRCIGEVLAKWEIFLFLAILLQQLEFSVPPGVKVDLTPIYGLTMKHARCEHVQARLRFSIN

The nature of experiment [3]: NFAT Signaling Pathway (AID 444).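 Also: carbachol stimulus at about its EC50 of 1 µM final; % is scaled to controls: 0 for no effect and ±100 for the full control effect.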 As to conditions: Jurkat NFAT-bla M1, carbachol, beta-lactamase ratio, 5 h; at 7.69 µM (top of the series) unless noted. A digest of the protocol:
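Jurkat cells carrying an NFAT-driven β-lactamase reporter and co-transfected muscarinic M1 receptor were treated with compound plus carbachol (1 uM final, an EC50 level) for 5 h at 37 °C. CCF4 loading followed for 1 h at RT; 460/530 nm ratio gave %activity.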

A short description of experiment [4]: Stat Signaling Pathway (AID 446).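 Also: ME-180 cervical cancer cells given 40 pM IL-6 alongside compound; SIE-controlled beta-lactamase reporter measured as 460/530 nm FRET emission ratio; % is scaled to controls: 0 for no effect and ±100 for the full control effect.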 Conditions: ME-180 SIE beta-lactamase reporter, IL-6 stimulated, 5 h; at 7.69 µM (top of the series) unless noted. A digest of the protocol:
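Screening format detects activators and inhibitors alike: ME-180 SIE-bla cells stimulated at 40 pM IL-6 for 5 hrs with compound, then dual-emission beta-lactamase read at 405 nm excitation.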

For experiment [5], the target named is Glucocorticoid receptor (Homo sapiens) (UniProt P04150). Briefly: GR-GFP Redistribution (AID 450;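 active = compounds whose dose series gives a full or clear partial fitted curve of increased nuclear translocation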; also: potency is read from the fitted curve at half-maximal effect). As to conditions: U2OS GR-GFP nuclear translocation, laser cytometry, 2 h.
Sequence of Glucocorticoid receptor (Homo sapiens) (P04150 whole entry, looked up): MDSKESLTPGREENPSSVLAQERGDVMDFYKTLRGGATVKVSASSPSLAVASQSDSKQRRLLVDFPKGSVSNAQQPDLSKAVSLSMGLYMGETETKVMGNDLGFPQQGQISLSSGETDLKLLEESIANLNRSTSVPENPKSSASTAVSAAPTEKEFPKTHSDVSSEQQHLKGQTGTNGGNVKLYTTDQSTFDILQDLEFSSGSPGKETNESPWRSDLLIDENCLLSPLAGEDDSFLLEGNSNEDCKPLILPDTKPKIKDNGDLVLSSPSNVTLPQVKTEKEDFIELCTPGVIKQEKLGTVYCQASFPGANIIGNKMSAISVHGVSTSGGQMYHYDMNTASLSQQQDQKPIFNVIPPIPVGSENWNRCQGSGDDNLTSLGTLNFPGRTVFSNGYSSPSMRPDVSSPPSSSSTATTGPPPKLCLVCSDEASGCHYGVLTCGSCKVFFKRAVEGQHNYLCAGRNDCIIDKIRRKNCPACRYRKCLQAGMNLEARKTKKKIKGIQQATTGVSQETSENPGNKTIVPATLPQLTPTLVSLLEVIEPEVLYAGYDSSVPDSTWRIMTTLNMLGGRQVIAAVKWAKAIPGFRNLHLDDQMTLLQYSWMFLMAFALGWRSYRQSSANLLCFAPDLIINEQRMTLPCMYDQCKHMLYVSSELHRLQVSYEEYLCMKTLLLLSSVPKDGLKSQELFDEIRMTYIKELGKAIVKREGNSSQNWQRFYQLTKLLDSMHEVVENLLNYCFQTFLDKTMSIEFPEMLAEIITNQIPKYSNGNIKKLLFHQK
For experiment [6] the target is unchanged. Briefly: GR-EFC Redistribution (AID 451; calls by dose curve; also: potency is read from the fitted curve at half-maximal effect). As to conditions: CHO-K1 GR-EFC translocation, beta-gal luminescence, 2 h. In a few lines:
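CHO-K1 cells stably expressing nuclear-localized β-gal enzyme acceptor and GR fused C-terminally to the enzyme donor fragment; ligand-driven nuclear translocation restores β-gal by complementation. Compounds titrated up to 46 uM final, 2 h at 37 °C; luminescence read.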

The target in experiment [7] is Mitogen-activated protein kinase 10 (Mus musculus) (UniProt Q61831). Briefly: JNK3 AlphaScreen Assay (AID 530).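 Also: kinase came from lysate of stimulated human HepG2 cells; signal reports phosphorylation of biotinylated GST-cJun 1-79 at Ser73 with 10 µM ATP; % is scaled to controls: 0 for no effect and ±100 for the full control effect.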 A digest of the protocol:
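Inhibitors reduce antibody binding to phosphorylated biotin-cJun, lowering AlphaScreen luminescence. Lysates from HepG2 cells pre-activated by IL-1beta plus TNF-alpha supplied JNK3; compounds were titrated.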
For orientation: Bead proximity is the source of the signal in Alpha formats.

In experiment [8] the target is 3',5'-cyclic-AMP phosphodiesterase 4B (Homo sapiens) (UniProt Q07343). The experiment in a line: qHTS Assay for Inhibitors of PDE-IV (AID 607; active = well fitted activation curve with a large enough effect in the main read-out, with a control signal flat, not every such curve was filed as active; also: % of control where 0% means no effect). A digest of the protocol:
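The readout is membrane depolarisation from a cAMP-sensing CNG channel, detected with a potential dye at ex 535/em 590. Cells were HEK293-derived (endogenous PDE-IV) at 1000 cells/well, titrated up to 22.9 uM final.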

Experiment [9] addresses Cytochrome P450 2C9 (Homo sapiens) (UniProt P11712). The experiment in a line: qHTS Assay for Inhibitors and Substrates of Cytochrome P450 2C9 (AID 883; active = well fitted curve in the direction sought with a large enough effect; an effect the other way counts as inactive or inconclusive; also: potency is read from the fitted curve at half-maximal effect; nearly all actives have a fitted effect of over 60% in size). In a few lines: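 CYP2C9 deoxyluciferin hydroxylation, 37C, 60 min with NADPH regeneration; 10nM enzyme, 100uM Luciferin-H (KM). Glo detection reagent stopped reaction; luminescence normalized to sulphaphenazole (57uM) full inhibition.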

Experiment [10] has as its target Cytochrome P450 3A4 (Homo sapiens) (UniProt P08684). Briefly: qHTS Assay for Activators of Cytochrome P450 3A4 (AID 885; active = well fitted curve in the direction sought with a large enough effect; an effect the other way counts as inactive or inconclusive; also: nearly all actives have a fitted effect of over 65% in size). In a few lines:
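Steps: enzyme/substrate mix dispensed; compound added, 10 min RT; NADPH regeneration solution added, 60 min RT; luciferin detection buffer stops reaction; 20 min later luminescence measured.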

Experiment [11] concerns the target Cytochrome P450 2D6 (Homo sapiens) (UniProt P10635). The experiment in a line: qHTS Assay for Inhibitors and Substrates of Cytochrome P450 2D6 (AID 891; active = well fitted curve in the direction sought with a large enough effect; an effect the other way counts as inactive or inconclusive;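 also: luciferin methyl ether substrate demethylated by CYP2D6 with NADPH regeneration; % is scaled to controls: 0 for no effect and ±100 for the full control effect; nearly all actives have a fitted effect of over 60% in size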). In a few lines:
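Human CYP2D6 (5 nM) with 30 uM Luciferin-ME EGE (at Km) in 100 mM KPO4, compound preincubated 10 min, then NADPH regeneration system for 60 min at room temperature. Luciferin read by luminescence; normalized to 1.43 uM quinidine.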
On the technique in general: In qHTS, concentration-response curves come from the screen itself.

Sequence of 3',5'-cyclic-AMP phosphodiesterase 4B (Homo sapiens) (Q07343 whole entry, looked up): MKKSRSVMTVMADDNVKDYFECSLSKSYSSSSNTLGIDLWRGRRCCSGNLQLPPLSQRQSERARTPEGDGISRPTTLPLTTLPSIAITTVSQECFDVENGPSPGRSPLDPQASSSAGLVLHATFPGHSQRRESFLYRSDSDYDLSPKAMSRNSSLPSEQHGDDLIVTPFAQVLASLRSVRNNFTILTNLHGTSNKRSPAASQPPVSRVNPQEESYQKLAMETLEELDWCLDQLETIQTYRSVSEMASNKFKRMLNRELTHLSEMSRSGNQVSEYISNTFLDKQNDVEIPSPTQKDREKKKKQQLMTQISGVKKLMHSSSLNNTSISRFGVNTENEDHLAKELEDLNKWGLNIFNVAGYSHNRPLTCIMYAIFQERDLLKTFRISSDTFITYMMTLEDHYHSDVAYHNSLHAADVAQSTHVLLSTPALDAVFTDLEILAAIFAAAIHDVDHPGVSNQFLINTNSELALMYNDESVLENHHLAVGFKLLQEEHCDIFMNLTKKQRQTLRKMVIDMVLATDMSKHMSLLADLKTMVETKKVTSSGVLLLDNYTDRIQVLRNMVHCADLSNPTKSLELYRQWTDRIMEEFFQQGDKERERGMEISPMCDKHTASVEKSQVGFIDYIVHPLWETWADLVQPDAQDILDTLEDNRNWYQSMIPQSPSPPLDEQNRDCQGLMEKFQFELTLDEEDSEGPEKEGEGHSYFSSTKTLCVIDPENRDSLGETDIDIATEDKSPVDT
Sequence of Cytochrome P450 2C9 (Homo sapiens) (P11712 whole entry, looked up): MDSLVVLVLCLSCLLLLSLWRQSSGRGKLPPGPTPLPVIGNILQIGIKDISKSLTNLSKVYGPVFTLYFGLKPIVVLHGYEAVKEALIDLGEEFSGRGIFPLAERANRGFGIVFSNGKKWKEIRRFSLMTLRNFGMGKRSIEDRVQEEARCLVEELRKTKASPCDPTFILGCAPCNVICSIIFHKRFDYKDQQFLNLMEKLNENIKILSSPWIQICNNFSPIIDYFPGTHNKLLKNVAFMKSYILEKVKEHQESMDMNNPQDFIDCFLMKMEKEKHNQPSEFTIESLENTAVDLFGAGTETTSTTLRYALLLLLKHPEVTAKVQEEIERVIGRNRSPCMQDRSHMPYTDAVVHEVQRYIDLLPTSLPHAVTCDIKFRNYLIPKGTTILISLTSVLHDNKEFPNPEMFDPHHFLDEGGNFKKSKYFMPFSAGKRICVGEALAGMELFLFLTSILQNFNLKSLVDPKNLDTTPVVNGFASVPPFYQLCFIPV
Sequence of Cytochrome P450 3A4 (Homo sapiens) (P08684 whole entry, looked up): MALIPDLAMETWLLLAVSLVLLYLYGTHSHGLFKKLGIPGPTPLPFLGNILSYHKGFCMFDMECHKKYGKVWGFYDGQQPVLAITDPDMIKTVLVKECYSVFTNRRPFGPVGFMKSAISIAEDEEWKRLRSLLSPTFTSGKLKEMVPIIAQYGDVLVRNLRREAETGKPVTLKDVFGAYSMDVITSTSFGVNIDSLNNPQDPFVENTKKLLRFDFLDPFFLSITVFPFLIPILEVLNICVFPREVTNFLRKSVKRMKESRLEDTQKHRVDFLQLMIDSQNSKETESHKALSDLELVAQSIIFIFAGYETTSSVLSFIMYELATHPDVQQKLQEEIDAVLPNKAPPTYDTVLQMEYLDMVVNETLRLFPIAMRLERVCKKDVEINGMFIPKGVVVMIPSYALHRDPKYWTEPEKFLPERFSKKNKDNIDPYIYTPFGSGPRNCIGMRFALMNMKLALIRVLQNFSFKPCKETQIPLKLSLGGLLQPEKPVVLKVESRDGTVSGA
Sequence of Cytochrome P450 2D6 (Homo sapiens) (P10635 whole entry, looked up): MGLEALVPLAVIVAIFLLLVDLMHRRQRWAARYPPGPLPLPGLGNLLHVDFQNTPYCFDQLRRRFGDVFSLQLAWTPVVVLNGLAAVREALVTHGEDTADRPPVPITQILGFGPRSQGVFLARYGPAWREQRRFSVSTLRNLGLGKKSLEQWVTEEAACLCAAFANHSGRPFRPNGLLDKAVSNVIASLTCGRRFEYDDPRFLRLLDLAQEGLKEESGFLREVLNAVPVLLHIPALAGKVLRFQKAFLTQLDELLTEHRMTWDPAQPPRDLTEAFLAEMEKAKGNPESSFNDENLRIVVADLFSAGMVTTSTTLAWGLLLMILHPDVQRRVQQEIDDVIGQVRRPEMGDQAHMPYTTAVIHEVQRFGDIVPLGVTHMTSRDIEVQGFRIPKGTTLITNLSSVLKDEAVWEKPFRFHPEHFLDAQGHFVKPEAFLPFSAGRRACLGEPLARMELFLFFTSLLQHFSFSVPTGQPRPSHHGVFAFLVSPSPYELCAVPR

In the case of `Cn1c(=O)c2[nH]c(SCc3ccccn3)nc2n(C)c1=S`, the Potency in experiment [1] was above 11.4 µM; in experiment [2], 12.6 nM (active); in experiment [5], above 46 µM; in [6] it was above 9.22 µM; in [9] it was 3.16 µM (active). Also, the activity change, negative = inhibition in experiment [3] was 13%. The activity, negative = inhibition in experiment [4] is -3.9%. Besides, the Potency entry in [7], in experiment [8], in [10] and in [11] was “inactive” each time.

The values are drawn from PubChem BioAssay (NCATS).
